KB-V1 cytotox: KB-V1 MDR subline cytotoxicity; KB-V1 MDR cells viability, CellTiter-Glo, 72 h; Potency, µM (highest dose often 46.1 µM), hits mostly cytotoxic; hit rate 3.4% among 400,000; note: % is set by controls: 0 for no effect and ±100 for the full control effect; nearly all actives have a fitted effect of over 60% in size
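Drug-selected KB-V1 cells, grown in DMEM lacking phenol red with 10% FBS, receive compound titrations; after three days at 37 degrees C, surviving cell ATP is quantified by CellTiter-Glo luminescence and responses normalized and curve-fitted.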
MCF10A rerep: inducers of DNA re-replication in MCF 10A breast cells. MCF 10A DNA re-replication, Hoechst nuclear intensity, 48 h. AID 624296. Potency, µM (doses to about 46.1 µM), inactives show at the highest dose activity, positive = re-replication, usual class: activators. hit rate 2.9% among 350,000; note: % of control where 0% means no effect; nearly all actives have a fitted effect of over 50% in size
SW480 rerep: induces DNA re-replication in SW480 colon adenocarcinoma cells. SW480 DNA re-replication, Hoechst DNA content imaging, 48 h. Potency, µM (titrated, usually from 46.1 µM), for inactives: at the top dose re-replication activation, usual class: activators. hit rate 1.8% among 340,000; note: % of control where 0% means no effect; nearly all actives have a fitted effect of over 55% in size
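Image-based read-out: total Hoechst fluorescence of nuclei (405 nm excitation, 500-530 nm emission), with hits raising the fraction of high-intensity nuclei. SW480 colon cells incubated 48 hr with compounds at 37 C.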
HT1080 IDH1KD tx: HT-1080 IDH1 knockdown cell toxicity (counter line) | HT-1080 IDH1 knockdown viability, ATP luminescence, 48 h | Potency, µM (highest dose often 46.1 µM), for the others: at the top dose activity, negative = toxicity, usual class: cytotoxic | hit rate 2% among 360,000;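 note: 0% = DMSO wells and -100% = cell-free medium wells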
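Viability of IDH1-knockdown HT-1080 fibrosarcoma cells was assessed by CellTiter-Glo after 48 h at 37 °C with titrated compound; concentration-effect curves were classified by fit quality and response size.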
HT1080NT lethal: kills 2HG-producing HT-1080-NT fibrosarcoma cells; HT-1080-NT fibrosarcoma viability, CellTiter-Glo ATP luminescence, 48 h; AID 686970; Potency, µM (series often up to 46.1 µM), without a hit: top-dose activity, negative = less viability, hits mostly cytotoxic; hit rate 1.6% among 360,000;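 note: NT is the 2HG producing partner of a matched IDH1 knockdown line; 0% = DMSO-treated cells and -100% = media-only wells without cells; nearly all actives have a fitted effect of over 55% in size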
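Viability by CellTiter-Glo luminescence after 48 h compound exposure at 37C of HT-1080-NT cells (750/well, RPMI, 5% FBS). % activity scaled between DMSO wells and medium-only wells, then curve-fitted and categorized by curve class.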
KB-3-1 tox: kills parental KB-3-1 adenocarcinoma cells | AID 1347075 | KB-3-1 viability, CellTiter-Glo ATP luminescence, 72 h | Potency, µM (titrated, usually from 46.1 µM), actives largely listed as cytotoxic | hit rate 1.4% among 400,000; note: % is set by controls: 0 for no effect and ±100 for the full control effect; nearly all actives have a fitted effect of over 60% in size
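Multi-concentration cytotoxicity screen in KB-3-1 cells grown in DMEM lacking phenol red with 10% FBS. After 72 h at 37 °C with compound, ATP-dependent luminescence was recorded.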
* = called active by the depositor; i = inactive; ? = inconclusive; . = no result given; [ ] = remark or other dose. Hits are enriched below; roughly 8% of the tested compounds scored in any of these assays. Calls come from the whole dose curve; as a rule, active = well fitted curve in the direction sought with a large enough effect; inconclusive = small, poorly fitted or top-dose-only effect, or another doubt; inactive = no such curve, though single readings can be large; an effect the other way counts as inactive or inconclusive. Potency is the fitted concentration of half-maximal effect.

SMILES	KB-V1 cytotox	MCF10A rerep	SW480 rerep	HT1080 IDH1KD tx	HT1080NT lethal	KB-3-1 tox
O=C(CSc1nc(C2CC2)nc2ccccc12)N1c2ccccc2Sc2ccc(C(F)(F)F)cc21	18µM*	24%	11%	-10%	-3%	?
CCOc1cc(/C=C2/SC(=O)N(CC(=O)N3CCc4ccccc4C3)C2=O)ccc1OCC(=O)O	i	5%	-12%	-4%[9.24 µM]	14%	i
O=S1(=O)CCOCCCN1Cc1ccc(F)cc1	i	.	.	.	.	i
O=C(COC(=O)Cn1cnc2ccccc21)Nc1ccc2c(c1)C(=O)c1ccccc1C2=O	i	?	6.5µM*	-11%	-20%	i
Cc1nc(SCC(=O)Nc2ccc(F)cc2)c(C#N)c(C)c1CC(=O)c1ccc(Br)cc1	?	16µM*	?	-11%	-14%	16µM*
CCOC(=O)c1ccc(COC(=O)c2ccc3c(c2)-c2ccccc2C3=O)cc1	15µM*	-3%	-4%	9%	7%	i
Clc1ccc2c(c1)C(C1=NCCN1)c1ccccc1CS2 (centres undefined)	10µM*	1.6µM*	1.3µM*	1.5µM*	1.2µM*	0.92µM*
COc1cc(NC(=O)CCCC(=O)OCC(F)(F)C(F)F)nc(OC)n1	i	23µM*	?	-5%	0%	i
COc1ccc2c(C#N)c3ccccn3c2c1	i	23µM*	?	1%	-1%	i
NC(=O)COc1ccccc1/C=C1/SC(=O)N(CC(=O)N2CCc3ccccc3C2)C1=O	15µM*	7%	-1%	-16%	0%	i
Cc1ccc(CNC(=O)CCCn2c(=O)c3ccccc3n(CC(=O)C(C)(C)C)c2=O)cc1	i	.	.	.	.	i
CNC(=O)C1CCC(Cn2c(=O)c3sccc3n(CC(=O)Nc3cc(C)cc(C)c3)c2=O)CC1 (centres undefined)	?	.	.	.	.	i
CN(Cc1ccccc1)Cc1cc(=O)oc2ccccc12	9.2µM*	.	.	0%	-2%	i
CO/N=C(/C(=O)N[C@@H]1C(=O)N2C(C(=O)O)=C(CSC(=O)c3ccco3)CSC12)c1csc(N)n1 (some centres undefined)	.	5%	0%	.	.	.
CCOC(=O)c1cc(C#N)c(SCc2ccc(C#N)cc2)nc1C	2.3µM*	26%	-1%	-17%	-1%	i
COc1cc2cc(/C=C/C(=O)c3ccco3)c(Cl)nc2cc1OC	?	23µM*	21µM*	-27%	?	?
CCN(Cc1ccccc1)C(=O)C1CCN(Cc2sccc2C)CC1	?	-2%	29µM*	9%	5%	i
CC(C)C(=O)c1cc2c(cc1NC(=O)c1ccccc1F)OCCO2	i	.	.	.	.	i
CCN(c1cccc(C)c1)S(=O)(=O)c1cnc[nH]1	i	21µM*	1%	-4%	7%	i
Cc1ccc(-c2noc(C3CCCN(C(=O)c4cccc(F)c4)C3)n2)cc1 (centres undefined)	i	15%	-1%	-8%	-11%	i
CCCn1nnnc1NCc1ccc(OC)cc1OC	i	4%	0%	2%	-1%	i
CCOc1ccccc1CNC(=O)c1cc(-c2ccc(Cl)s2)nc2ccccc12	i	.	.	.	.	i
Cc1c2cnn(CC(=O)N3CCCCC3)c(=O)c2c(C)n1Cc1ccc(Cl)cc1	i	.	.	.	.	?
c1ccc(-n2cnc3cc(NCc4ccncc4)ccc32)cc1	i	?	?	-6%	2%	i
O=C(CSc1nc2ccc(Nc3nc(N4CCOCC4)nc(N4CCOCC4)n3)cc2s1)N1CCOCC1	i	?	-7%	-2%	-4%	i
SMILES	KB-V1 cytotox	MCF10A rerep	SW480 rerep	HT1080 IDH1KD tx	HT1080NT lethal	KB-3-1 tox
COc1ccc(N2CCC(CNC(=S)Nc3cc(C)ccc3C)C2)cc1 (centres undefined)	18µM*	2%	-31%	3%	-22%	i
COc1ccc(-c2cc3nc(C)c(CCC(=O)NC(C)c4ccccc4)c(C)n3n2)c(OC)c1 (centres undefined)	i	.	.	.	.	i
CC(C)(C)c1cc(C(c2cccnc2)N2CCN(CCO)CC2)cc(C(C)(C)C)c1O (centres undefined)	i	1%	-1%	5µM*	6.3µM*	i
O=c1oc2ccccc2c(N2CCN(c3ccccc3F)CC2)c1CN1CCCC1	i	.	.	.	.	i
CNC(=O)c1c(NC(=O)c2nc(SCc3ccc(C)cc3)ncc2Cl)sc2c1CCCC2	i	.	.	.	.	i
Cc1c(C(=O)N(C)C)sc2nc(-c3ccccn3)[nH]c(=O)c12	?	-6%	-1%	-8%	-12%	i
CCCSCCCNC(=O)C1CCN(c2nn3cc(-c4ccc(F)cc4)nc3s2)CC1	i	.	.	.	.	i
O=C(NC(=O)N1CCN(c2cccc(Cl)c2)CC1)c1ccc(Cl)cc1	?	5.2µM*	0%	0%	?	i
COc1ccc(NC(=O)c2ccc3c(=O)n4nc(Nc5cccc(Cl)c5C)sc4nc3c2)cc1	?	.	.	.	.	i
COc1cccc(NC(=O)CN(C)C(=O)CSc2nc3ccccc3s2)c1	?	-1%	-2%	-8%	-8%	i
Cc1ncc(S(=O)(=O)c2ccccc2)c(-c2ccccc2Cl)n1	i	-2%	-5%	-9%	-8%	i
Cc1cccc(N2CCN(C(=O)Cc3ccc(-n4c(=O)[nH]c5ccsc5c4=O)cc3)CC2)c1C	15µM*	?	-3%	8%	9%	i
COC1C(CO)OC(n2c3c(Cl)cccc3c3c4c(c5c6cccc(Cl)c6[nH]c5c32)C(=O)NC4=O)C(O)C1O (centres undefined)	i	-5%	1.6µM*	5.8µM*	4.6µM*	8.2µM*
CCn1c(C)c2c(C)nnc(C)c2c1C	i	-2%	-1%[9.22 µM]	1%	0%	i
CCCCN(CCCC)S(=O)(=O)c1ccc(C(=O)Nc2sc3c(c2C(N)=O)CCN(CC)C3)cc1	i	.	.	.	.	i
Cc1ccc(Oc2nc3ccccn3c(=O)c2/C=C(\C#N)c2nc3ccccc3s2)c(C)c1	i	.	.	.	.	i
COc1ccc(NC(=O)c2ccco2)cc1NC(=O)c1ccc(OC(C)C)cc1	i	.	.	.	.	i
Cc1ccc(/C=[N+](\[O-])c2ccc(N(C)C)cc2)c2nsnc12	i	11µM*	?	-1%	21µM*	i
